Compounds with a hit are over-represented: about 1.9% of the library has one in this group of screens.
N-glyco inh – increase of ERlucT glycosylation luciferase signal, primary screen, N-linked glycosylation inhibitor project, D54 ERlucT cells, luminescence, set 2. D54 ERlucT glycosylation luciferase reporter, 24 h; percent of 100 nM tunicamycin response. reporter increase, % at 12.5 µM. hit rate 0.23% among 360,000;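 active means mean luciferase reporter signal, scaled so untreated is 0 and the glycosylation-blocking control 100, at or above a set limit in every replicate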;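 further: luciferase carries N-glycosylation sites so blocking glycosylation raises the light; 0% = median of neutral control wells and 100% = median of 100 nM tunicamycin wells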
ATG4B inhibitor – ATG4B protease inhibitors, primary screen, biochemical, fluorescence, uHTS; ATG4B cleavage of LC3-PLA2, NBD-HPC fluorescence, 1 h; hit rate 0.51% among 340,000; inhibition, % at 8.33 µM; Cysteine protease ATG4B (Homo sapiens), Q9Y4P1; in the data active means inhibition above about 40%
Pemphigus Ab inh – inhibitors of pemphigus antibody binding to DSG3, primary screen, biochemical, bead-based, flow cytometry, scFv-GFP; Desmoglein-3 (Homo sapiens), P32926; DSG3-coupled beads, scFv-anti-DSG3-GFP binding; hits give low values; binding (percent of control), % at 10 µM; hit rate 0.48% among 310,000; AID 588358, 2011;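 active means binding more than 3 SD below its plate's average and above zero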;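 further: hits lower antibody fragment binding to DSG3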
CaV13 ICDI inh – Disruptors of the CACNA1D IQ motif to Ca2+-dependent inactivation inhibitor domain association, primary screening, Förster resonance energy transfer in intact living …; AID 743397; hit rate 0.098% among 340,000; HEK cells, CFP/YFP FRET ICDI-IQ, plate reader, 10 min; percent FRET-ratio fall versus neutral wells; inhibition, % at 12.3 µM;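 active means mean replicate inhibition of at least 30% and at least 1% of replicates passing that level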;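 further: 0% = median of the neutral control wells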
NSD2 inh – NSD2 histone methyltransferase inhibitors, primary screen, biochemical, AlphaScreen, single concentration, set 2 | Histone-lysine N-methyltransferase NSD2 (Homo sapiens), O96028 | NSD2 peptide methylation, 120 min | inhibition, % at 12.5 µM | hit rate 0.54% among 310,000; in the data active means inhibition above about 50%
Vif inh – HIV Vif self-association inhibitors, primary screen, imaging, HEK293T, single point; HEK293T cells, Vif self-association by quenched fluorescence, 24 h; inhibition, % at 7.49 µM; hit rate 0.35% among 340,000; in the data active means inhibition above about 50%, passing the limit was not always enough
An asterisk follows results filed as active; ? = inconclusive; / = no result shown; + = active, no number.

SMILES	N-glyco inh	ATG4B inhibitor	Pemphigus Ab inh	CaV13 ICDI inh	NSD2 inh	Vif inh
O=C(Nc1ccc(F)c(Cl)c1)c1csc([C@@H]2C[C@H](O)[C@@H](CO)O2)n1	0	/	/	-6	-2	-4
O=Cc1ccc(OCCCOc2cccc3cccnc23)cc1	-1	5	117	-2	0	-7
COc1ccc(C(=O)NCc2nnc(SCC(=O)Nc3nc4ccccc4s3)o2)cc1	5	-5	85*	-5	1	7
CC(=O)Nc1nc(C)c(-c2csc(Nc3ccc(O)cc3)n2)s1	-14	-13	109	/	/	61*
COc1cc2c(cc1OC)C(C)N(C(=O)Cn1ncc3c1-c1ccccc1OC3)CC2 (stereo not drawn)	-8	-5	89*	-10	/	-5
C=C(C)Cn1c(SCC#N)nc2ccccc2c1=O	0	5	103	-2	-1	/
CC/C(=N/Nc1cccc(C)c1)c1cnnc(SC)n1	-3	2	93	-9	-5	82*
O=c1c2c([nH]c3ccccc13)CCCC2	0	-9	103	-6	2	-1
O=C(N/N=C/C(Cl)=C/c1ccccc1)c1ccco1	-2	-3	100	-5	0	9
CCN1C/C(=C\c2cccc([N+](=O)[O-])c2)C(=O)/C(=C/c2cccc([N+](=O)[O-])c2)C1	-23	-7	114	-5	5	70*
O=[N+]([O-])c1ccc(CSc2nc3ccccc3[nH]2)cc1	-3	-3	112	-3	3	-7
Cc1nc2nc(-c3ccccc3)cn2nc1C	-16	4	98	6	/	-4
Cc1ccc(Cc2c(C)nc3nc(SCC(=O)NCCCN4CCOCC4)nn3c2C)cc1	3	-5	89	-15	1	-11
CCOc1ccc(NC(=O)c2cc(S(=O)(=O)N3CCCCC3)c[nH]2)cc1	-4	-17	80*	-6	/	-6
COc1ccc(CCNC(=O)CCN2C(=O)COc3ccccc32)cc1OC	2	-5	104	-10	1	126*
COc1cc(NC(=O)c2cc(S(=O)(=O)N3CCCCC3)ccc2N2CCOCC2)cc(OC)c1	-1	-2	115	-5	-4	-4
O=C(NC(=S)Nc1ccc(NC(=O)c2ccccc2)cc1)c1ccc(F)cc1	-1	7	94	-2	-6	51*
CSc1nc(-c2ccccc2)nn1C(=O)c1ccco1	2	-5	/	-5	-4	-6
Cc1ccc(-n2sc3cc(F)ccc3c2=O)c(C)c1	-2	/	63*	-7	/	3
C[C@H](NC(=O)c1nc[nH]c1C(=O)N[C@@H](C)C(=O)OCc1ccccc1)C(=O)OCc1ccccc1	3	-13	103	-9	/	68*
COc1cc(-c2cc3nc(NCCOc4ccccc4)ccn3n2)cc(OC)c1OC	46*	/	/	-5	-1	/
Cc1cc(-c2ccc(C)c(S(=O)(=O)NCCc3ccco3)c2)on1	0	8	?	-3	-1	4
COc1cc(NCc2ccccc2O)c2ncccc2c1	4	-2	81	-14	-1	-7
O=C(NCC1CCCCC1)c1ccc(Cl)nc1	4	-2	/	-4	-3	-7
COc1cccc(-c2ccc3c(c2)C2CC3CCN2C(=O)c2ccc(-c3ccccc3)cc2)c1 (stereo not drawn)	-3	/	102	-10	/	6
SMILES	N-glyco inh	ATG4B inhibitor	Pemphigus Ab inh	CaV13 ICDI inh	NSD2 inh	Vif inh
O=[N+]([O-])c1ccc(Cl)c2c1C1C=CCC1C(c1ccccn1)N2 (stereo not drawn)	1	0	103	-11	/	1
CCOC(=O)Nc1ccc2c(c1)N(C(=O)CCN(C)C)c1ccccc1CC2	-1	-7	100	-20	-2	/
C/C(=N\NC(=O)CSc1nnc(-c2ccccc2)n1-c1ccc(C)cc1)c1ccc(-c2ccccc2)cc1	/	/	/	/	-8	/
COc1ccc(-c2cc(-c3cccs3)c(C#N)c(SCC(=O)NCc3ccco3)n2)cc1	-2	-3	/	/	/	52*
O=C(Cc1ccc(S(=O)(=O)N2CCOCC2)s1)OCc1ccc(Cl)cc1	2	-12	110	-2	1	-1
COC(=O)C1=C(C)NC=C([N+](=O)[O-])C1c1ccc(OC)cc1 (stereo not drawn)	2	-7	94	-15	1	5
CCCN(C(=O)c1cc(-c2ccco2)nc2ccccc12)c1c(N)n(Cc2ccccc2)c(=O)[nH]c1=O	-2	1	87*	-7	1	3
O=C1Nc2ccc(F)cc2C12Nc1ccccc1-c1nnc(SCc3ccccc3F)nc1O2 (stereo not drawn)	1	11	102	-9	/	10
CN(C)CCCNc1c2c(nc3ccccc13)CCC2	30*	0	97	-20	7	-2
CCn1ncc(CNC(=O)CCSc2nc(-c3ccco3)cc(C(F)(F)F)n2)c1C	-1	-3	102	/	1	-11
FC(F)(F)c1nnc2c(Sc3ccc(Cl)cc3)nc3ccccc3n12	30*	-4	/	-4	-2	3
CCOc1ccc(OCc2ccc(C(=O)N3CCCC(C)C3)cc2)cc1 (stereo not drawn)	-4	38	94	-4	-3	-17
O=C(CCCn1c(=O)c2sccc2n(Cc2cc(=O)n3ccccc3n2)c1=O)NCc1ccco1	-2	-5	102	+	/	3
COc1cccc2c(SCC(=O)N/N=C/c3ccc(O)c(O)c3)cc(C)nc12	-6	0	/	-5	132*	-7
NC(=O)Cc1ccc(C(=O)c2ccc(F)cc2)s1	1	25	75*	9	2	8
CCN(c1ccccc1)S(=O)(=O)c1cc(C(=O)O)ccc1C	0	5	95	-5	+	-10
Cc1ccc(NC(=O)C2CCN(S(=O)(=O)c3c(C)noc3/C=C/c3ccco3)CC2)nc1	-3	-3	103	-24	-2	-6
COc1ccc(NC(=O)CN2C(=O)/C(=C3\SC(=S)N(CCC(=O)O)C3=O)c3ccccc32)cc1	1	0	82*	/	3	0
O=C(CSc1ccc(-c2ccc3c(c2)OCO3)nn1)Nc1nccs1	-7	-2	95*	5	-3	16
COc1cccc(/C=N/NC(=O)CCCC(=O)NC2CCCCC2)c1	2	8	94	-4	-1	4
CCCCCCOC(=O)C[N+](C)(C)CCOC1CC2CCC1(C)C2(C)C (stereo not drawn)	2	10	115	-3	-3	-1

Screening results as filed in PubChem.
